Test results published in the supplement of paper PMC12645437, “Orthogonal IMiD-Degron Pairs Induce Selective Protein Degradation in Cells” (ACS Chemical Biology, 2025).
In all, about 8,300 sequences were measured (“log2 fold change of degron read counts, EGFP-low vs EGFP+ sorted cells (limma voom), compound-induced degradation”: median about -1.1, highest 2% from about 3.2 on). The sample holds the highest values, similar sequences and a random draw of the others, so the mix is not that of the screen.

T1: CRBN, Q96SW2
T1 chain: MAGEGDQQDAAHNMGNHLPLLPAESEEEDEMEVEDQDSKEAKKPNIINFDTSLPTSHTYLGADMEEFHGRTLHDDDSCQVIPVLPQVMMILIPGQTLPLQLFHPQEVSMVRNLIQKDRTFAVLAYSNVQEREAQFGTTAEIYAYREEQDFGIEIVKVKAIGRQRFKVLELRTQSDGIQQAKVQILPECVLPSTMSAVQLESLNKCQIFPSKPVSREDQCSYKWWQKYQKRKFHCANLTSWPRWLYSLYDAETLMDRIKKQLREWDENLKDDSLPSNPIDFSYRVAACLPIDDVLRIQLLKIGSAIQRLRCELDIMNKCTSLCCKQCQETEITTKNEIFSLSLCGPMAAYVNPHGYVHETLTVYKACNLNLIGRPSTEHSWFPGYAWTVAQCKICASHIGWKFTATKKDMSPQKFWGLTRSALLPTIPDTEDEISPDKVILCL


Target: T1, CRBN, Q96SW2
Test: log2 fold change of degron read counts, EGFP-low vs EGFP+ sorted cells (limma voom), compound-induced degradation; higher = more compound-induced degradation of the degron-EGFP fusion; degrons are variants of IKZF1/3 zinc finger 2; compound dose not given here
Details: Jurkat, 18 h
[1] = compound: compound 19 (5-tert-butyl-thalidomide)
[2] = compound: compound 22 (5-morpholino-thalidomide)
[3] = compound: compound 33 (diphenyl IMiD analogue)
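Further: pooled lentiviral library of zinc finger degron-EGFP fusions in mCherry-positive Jurkat cells, FACS-sorted after compound exposure, with degron abundance counted by next-generation sequencing.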

Row | Sequence | log2 fold change of degron read counts [1] | log2 fold change of degron read counts [2] | log2 fold change of degron read counts [3] | log2 fold change of degron read counts (compound: thalidomide)
1 | FWCNICGAGFTQKGNLLRHIKL [46F_47W_49N_50I_52G_53A_54G_55F_67L_, Q9UKT9] | 1.8 | 1.84 | 0.64 | -0.741
2 | FTCDQCGAIFTQKGNLLRHIKL [46F_47T_49D_50Q_52G_53A_54I_55F_67L_, Q9UKT9] | -3.12 | -2.8 | -2.46 | -2.63
3 | LTCEICGFFCTQKGNLLRHIKL [46L_47T_49E_50I_52G_53F_54F_55C_67L_, Q9UKT9] | 0.0809 | 0.0956 | 0.606 | 0.98
4 | FFCNICGAKFTQKGNLLRHIKL [46F_47F_49N_50I_52G_53A_54K_55F_67L_, Q9UKT9] | 1.77 | 1.78 | 0.0329 | -0.6
5 | FQCNVCGAGFTQKGNLLRHIKL [46F_47Q_49N_50V_52G_53A_54G_55F_67L_, Q9UKT9] | -0.572 | -0.754 | -0.58 | 1.66
6 | FQCNQCGRQFTQKGNLLRHIKL [46F_47Q_49N_50Q_52G_53R_54Q_55F_67L_, Q9UKT9] | -3.25 | -3.61 | -3.19 | -2.34
7 | FKCDQCGAQFTQKGNLLRHIKL [46F_47K_49D_50Q_52G_53A_54Q_55F_67L_, Q9UKT9] | -2.9 | -3.7 | -3.4 | -3.16
8 | FECDQCGANFTQKGNLLRHIKL [46F_47E_49D_50Q_52G_53A_54N_55F_67L_, Q9UKT9] | -3.58 | -4.58 | -1.92 | -1.86
9 | FACEQCGAFFTQKGNLLRHIKL [46F_47A_49E_50Q_52G_53A_54F_55F_67L_, Q9UKT9] | -1.43 | -2.96 | -2.14 | -2.45
10 | FVCDVCGAQFTQKGNLLRHIKL [46F_47V_49D_50V_52G_53A_54Q_55F_67L_, Q9UKT9] | -1.63 | 0.889 | 1.87 | 0.809
11 | FECDVCGAQFTQKGNLLRHIKL [46F_47E_49D_50V_52G_53A_54Q_55F_67L_, Q9UKT9] | -2.41 | -2.69 | -1.62 | -0.629
12 | FQCDVCGAQFTQKGNLLRHIKL [46F_47Q_49D_50V_52G_53A_54Q_55F_67L_, Q9UKT9] | -1.59 | 0.635 | 0.642 | 2.41
13 | FHCDVCGAQFTQKGNLLRHIKL [46F_47H_49D_50V_52G_53A_54Q_55F_67L_, Q9UKT9] | -0.281 | 0.385 | -0.661 | -1.69
14 | FWCDVCGAQFTQKGNLLRHIKL [46F_47W_49D_50V_52G_53A_54Q_55F_67L_, Q9UKT9] | 2.68 | 3.85 | 1.36 | -0.531
15 | FYCDVCGAQFTQKGNLLRHIKL [46F_47Y_49D_50V_52G_53A_54Q_55F_67L_, Q9UKT9] | 2.41 | 3.24 | 1.63 | -0.781
16 | FGCPQCGAFFTQKGNLLRHIKL [46F_47G_49P_50Q_52G_53A_54F_55F_67L_, Q9UKT9] | -0.126 | -1.28 | 2.09 | -1.62
17 | FRCSVCGHMFTQKGNLLRHIKL [46F_47R_49S_50V_52G_53H_54M_55F_67L_, Q9UKT9] | -2.17 | -2.3 | -2.41 | -2.23
18 | FVCNVCGAWFTQKGNLLRHIKL [46F_47V_49N_50V_52G_53A_54W_55F_67L_, Q9UKT9] | -2.28 | -1.99 | -1.2 | -1.25
19 | LTCNQCGFLCTQKGNLLRHIKL [46L_47T_49N_50Q_52G_53F_54L_55C_67L_, Q9UKT9] | -2.17 | -2.63 | -2.25 | -1.91
20 | FACPVCGAGFTQKGNLLRHIKL [46F_47A_49P_50V_52G_53A_54G_55F_67L_, Q9UKT9] | 3.42 | 1.04 | 0.678 | 0.677
21 | FQCPVCGAGFTQKGNLLRHIKL [46F_47Q_49P_50V_52G_53A_54G_55F_67L_, Q9UKT9] | 2.21 | 2.03 | 1.81 | 3.38
22 | FRCPVCGAGFTQKGNLLRHIKL [46F_47R_49P_50V_52G_53A_54G_55F_67L_, Q9UKT9] | 2.32 | 1.95 | 2.25 | 1.72
23 | FGCPVCGAGFTQKGNLLRHIKL [46F_47G_49P_50V_52G_53A_54G_55F_67L_, Q9UKT9] | 3.26 | 1.13 | 2.32 | 0.332
24 | FHCPVCGAGFTQKGNLLRHIKL [46F_47H_49P_50V_52G_53A_54G_55F_67L_, Q9UKT9] | 2.85 | 1.03 | 2.35 | -0.326
25 | FCCPVCGAGFTQKGNLLRHIKL [46F_47C_49P_50V_52G_53A_54G_55F_67L_, Q9UKT9] | 2.96 | 1.65 | 1.8 | 1.26
26 | FVCPVCGAGFTQKGNLLRHIKL [46F_47V_49P_50V_52G_53A_54G_55F_67L_, Q9UKT9] | 0.554 | 2.67 | 1.71 | 2.79
27 | FFCPVCGAGFTQKGNLLRHIKL [46F_47F_49P_50V_52G_53A_54G_55F_67L_, Q9UKT9] | 3.15 | 2.03 | 1.8 | 0.528
28 | FYCPVCGAGFTQKGNLLRHIKL [46F_47Y_49P_50V_52G_53A_54G_55F_67L_, Q9UKT9] | 3.05 | 2.07 | 2.22 | -0.0832
